Inconclusive results are not listed. Calls of active or inactive are those of the source. Calls come from the whole dose curve; as a rule, active = well fitted curve in the direction sought with a large enough effect; inconclusive = small, poorly fitted or top-dose-only effect, or another doubt; inactive = no such curve, though single readings can be large; an effect the other way counts as inactive or inconclusive. *1 amine or outer side, *2 acyl side, *3 side chain or, on linkers, in order; H or OH if unused. Where a SMILES comes first, the peptide text is derived from it. [ ]: non-standard residue; d: D form. The star is where a group is joined. X13 = O=C(C(CC(O)CO)O[*:1])[*:2]; NMeV = CN[CH](C(=O)O)C(C)C; βNA = c1ccc2cc(N*)ccc2c1; Cbz = O=C(OCc1ccccc1)*; NMeA = CN[CH](C)C(=O)O; βAla = NCCC(=O)O
How the values were obtained:
HACAT = experiment: qHTS assay to identify novel small-molecules to repurpose for Merkel cell carcinoma treatment (AID 1296009); conditions: MCC and control cell lines, CellTiter-Glo viability, 72 h; at 44.8 µM (top of the series) unless noted; note: nearly all actives have a fitted effect of over 60% in size
In short: (§1)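 Luminescence from CellTiter-Glo, read 10 min after addition at room temperature, reported viability following a 72 hr, 37 degree celsius treatment with NPC or MIPE compounds in titration; values normalized to plate controls.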

NIH3T3 = experiment: as above; conditions: MCC and control cell lines, CellTiter-Glo viability, 72 h; at 44.8 µM (top of the series) unless noted
In short: as §1

C33A = experiment: Primary qHTS to identify gynecologic anti-cancer compounds using libraries of approved drugs and bioactive compounds (AID 1345084); conditions: Gynecologic cancer cell panel viability, ATPlite luminescence, 48 h; series mostly up to 57.5 µM; note: % is set by controls: 0 for no effect and ±100 for the full control effect; nearly all actives have a fitted effect of over 55% in size
In short: (§2)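 Cytotoxicity screen measuring ATP content by luciferase luminescence. Each compound is applied at five concentrations for 48 h at 37 C with 5% CO2.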

CAOV3 = experiment: as above; conditions: Gynecologic cancer cell panel viability, ATPlite luminescence, 48 h; series mostly up to 57.5 µM
In short: as §2

CASKI = experiment: as above; conditions: Gynecologic cancer cell panel viability, ATPlite luminescence, 48 h; series mostly up to 57.5 µM
In short: as §2

Es-2 = experiment: as above; conditions: Gynecologic cancer cell panel viability, ATPlite luminescence, 48 h; series mostly up to 57.5 µM
In short: as §2

HeLa = experiment: as above; conditions: Gynecologic cancer cell panel viability, ATPlite luminescence, 48 h; series mostly up to 57.5 µM
In short: as §2

Hek293T = experiment: as above; conditions: Gynecologic cancer cell panel viability, ATPlite luminescence, 48 h, control line for the selectivity index; series mostly up to 57.5 µM
In short: as §2

JEG-3 = experiment: as above; conditions: Gynecologic cancer cell panel viability, ATPlite luminescence, 48 h; series mostly up to 57.5 µM
In short: as §2

C[C@@H]1CC2OC(=O)C3=C2C(CCC3O)[C@@]12C[C@@H](c1ccoc1)OC2=O (stereo not given in full)
inactive: outcome (HACAT) | outcome (NIH3T3) | Potency (C33A) | Potency (CAOV3) | outcome (CASKI) | Potency (Es-2) | Potency (HeLa) | Potency (Hek293T) | Potency (JEG-3)

COCCCc1sc(-c2ccccc2)nc1C(=O)Nc1ccccc1-c1nc2cc(CN3CCCC3)cnc2s1
inactive: outcome (HACAT) inactive [at 17.4 µM] | outcome (NIH3T3) inactive [at 17.4 µM] | Potency (C33A) | Potency (CAOV3) | outcome (CASKI) | Potency (Es-2) | Potency (HeLa) | Potency (Hek293T) | Potency (JEG-3)

CC1C2=CC(=O)OC2(O)CC2C1C(O)CC1C(C)(CO)CCCC21C (stereo not given)
inactive: outcome (HACAT) | outcome (NIH3T3) | Potency (C33A) | Potency (CAOV3) | outcome (CASKI) | Potency (Es-2) | Potency (HeLa) | Potency (Hek293T) | Potency (JEG-3)

C[C@H](O)C(O)(C(=O)OCc1ccccc1NC(=O)CCC(N)C(=O)O)[C@H](C)O (stereo not given in full)
inactive: outcome (HACAT) inactive [at 17.4 µM] | outcome (NIH3T3) inactive [at 17.4 µM] | Potency (C33A) | Potency (CAOV3) | outcome (CASKI) | Potency (Es-2) | Potency (HeLa) | Potency (Hek293T) | Potency (JEG-3)

CC(C)CC(NC(=O)OCc1ccccc1)C(=O)NC(CC(C)C)C(=O)NC(CCC(=O)O)C(=O)Nc1ccc2ccccc2c1 (stereo not drawn) (Cbz-Leu-Leu-Glu-βNA; configuration not given here)
inactive: outcome (HACAT) | outcome (NIH3T3) | Potency (C33A) | Potency (CAOV3) | outcome (CASKI) | Potency (Es-2) | Potency (HeLa) | Potency (Hek293T) | Potency (JEG-3)

C=C[C@]1(C)C[C@@H](OC(=O)CSC2C[C@H]3CC[C@@H](C2)N3C)[C@]2(C)[C@H](C)CC[C@]3(CCC(=O)[C@H]32)[C@@H](C)[C@@H]1O (stereo not given in full)
inactive: outcome (HACAT) | outcome (NIH3T3) | Potency (C33A) | Potency (CAOV3) | outcome (CASKI) | Potency (Es-2) | Potency (HeLa) | Potency (Hek293T) | Potency (JEG-3)

COC(=O)C1=CO[C@@H](O[C@@H]2O[C@H](CO)[C@@H](O)[C@H](O)[C@H]2O)[C@@H]2C(C)CC(=O)[C@]12O (stereo not given in full)
inactive: outcome (HACAT) inactive [at 17.4 µM] | outcome (NIH3T3) inactive [at 17.4 µM] | Potency (C33A) | Potency (CAOV3) | outcome (CASKI) | Potency (Es-2) | Potency (HeLa) | Potency (Hek293T) | Potency (JEG-3)

COc1cc(CC2COC(c3ccc(OC4OC(CO)C(O)C(O)C4O)c(OC)c3)C2CO)ccc1O (stereo not given)
inactive: outcome (HACAT) inactive [at 17.4 µM] | outcome (NIH3T3) inactive [at 17.4 µM] | Potency (C33A) | Potency (CAOV3) | outcome (CASKI) | Potency (Es-2) | Potency (HeLa) | Potency (Hek293T) | Potency (JEG-3)

Cc1c(-c2ccc3c(c2)OCO3)oc2ccc(C(O)C(C)O)cc12 (stereo not given)
inactive: outcome (HACAT) | outcome (NIH3T3) | Potency (C33A) | Potency (CAOV3) | outcome (CASKI) | Potency (Es-2) | Potency (HeLa) | Potency (Hek293T) | Potency (JEG-3)

CN(C)CCC[C@]1(c2ccc(F)cc2)OCc2cc(C#N)ccc21
inactive: outcome (HACAT) | outcome (NIH3T3) | Potency (C33A) | Potency (CAOV3) | outcome (CASKI) | Potency (Es-2) | Potency (HeLa) | Potency (Hek293T) | Potency (JEG-3)

Cc1occc(=O)c1O[C@@H]1O[C@H](COC(=O)CC(C)(O)CC(=O)O)[C@@H](O)[C@H](O)[C@H]1O (stereo not given in full)
inactive: outcome (HACAT) inactive [at 17.4 µM] | outcome (NIH3T3) inactive [at 17.4 µM] | Potency (C33A) | Potency (CAOV3) | outcome (CASKI) | Potency (Es-2) | Potency (HeLa) | Potency (Hek293T) | Potency (JEG-3)

CC(=O)OCC1OC(O[C@H]2CC[C@@]3(C)C(CC[C@]4(C)C3CC=C3[C@@H]5CC(C)(C)CC[C@]5(C(=O)O)CC[C@]34C)[C@]2(C)CO)C(O)C(O)C1OC1OC(C)C(O)C(OC2OCC(O)C(O)C2O)C1O (stereo not given in full)
inactive: outcome (HACAT) inactive [at 9.27 µM] | outcome (NIH3T3) inactive [at 9.27 µM] | activity change, negative = cytotoxicity (C33A) -0.849% [at 11.6 µM] | activity change, negative = cytotoxicity (CAOV3) 3.79% [at 11.6 µM] | activity change, negative = cytotoxicity (CASKI) 14.3% [at 11.6 µM] | activity change, negative = cytotoxicity (Es-2) 2.8% [at 11.6 µM] | activity change, negative = cytotoxicity (HeLa) 8.24% [at 11.6 µM] | activity change, negative = cytotoxicity (Hek293T) 6.88% [at 11.6 µM] | activity change, negative = cytotoxicity (JEG-3) 4.64% [at 11.6 µM]

CCC(C)C1NC(=O)C2CCCN2C(=O)C(CC(O)CO)OC(=O)CCNC(=O)C(C)N(C)C(=O)C(C(C)C)N(C)C1=O (stereo not given) (cyclo([X13]PI[NMeV][NMeA][βAla]); configuration not given here)
inactive: outcome (HACAT) inactive [at 17.4 µM] | outcome (NIH3T3) inactive [at 17.4 µM] | Potency (C33A) | Potency (CAOV3) | outcome (CASKI) | Potency (Es-2) | Potency (HeLa) | Potency (Hek293T) | Potency (JEG-3)

CC1(CO)CC(O)C2(C)CCC3(C)C(=CCC4C5(C=O)CCC(OC6OC(C(=O)O)C(O)C(O)C6OC6OC(C(=O)O)C(O)C(O)C6O)C(C)(C)C5CCC43C)C2C1 (stereo not given)
inactive: outcome (HACAT) inactive [at 9.27 µM] | outcome (NIH3T3) inactive [at 9.27 µM] | activity change, negative = cytotoxicity (C33A) 4.08% [at 11.6 µM] | activity change, negative = cytotoxicity (CAOV3) 8.53% [at 11.6 µM] | activity change, negative = cytotoxicity (CASKI) 5.93% [at 11.6 µM] | activity change, negative = cytotoxicity (Es-2) 3.36% [at 11.6 µM] | activity change, negative = cytotoxicity (HeLa) 7.21% [at 11.6 µM] | activity change, negative = cytotoxicity (Hek293T) -0.0914% [at 11.6 µM] | activity change, negative = cytotoxicity (JEG-3) 2.3% [at 11.6 µM]

C=C1C(=O)O[C@@H]2C[C@]3(C)[C@@H](CCC(C)=O)[C@@H]3C[C@H]12
inactive: outcome (HACAT) | outcome (NIH3T3) | Potency (C33A) | Potency (CAOV3) | outcome (CASKI) | Potency (Es-2) | Potency (HeLa) | Potency (Hek293T) | Potency (JEG-3)
